This is part of a sample that, as a whole, favours compounds with a hit. Of some 83,000 tested, about 20% had one in any assay.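 48-hour exposure, single concentration, 96-well plates; percent growth endpoint where 0 means no net growth. Active: below 10.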 The source made the active and inactive calls.

Among the data in PubChem BioAssay (NCI) are growth values, retold here.

The assay concerns HL-60(TB) leukemia. The assay can be described thus: NCI-60 one-dose screen, 48 h (100 = growth as untreated, 0 = no growth, -100 = all killed). The note with it: 10 µM unless noted.
In the case of `COc1ccc2c(c1)Oc1nc(N)c(C#N)c(N)c1C2Sc1ccc(SC)cc1` (configuration not stated), the growth is -22.3% (active).
As to `Oc1ccc(/C=N/NC(=S)Nc2ccccc2)nc1`, the growth is -8.79% (active).
For `CC[C@@H](C(=O)[C@H](C)[C@H](O)[C@@H](C)[C@H]1O[C@H]([C@@H](CC)C(=O)N(CC)CC)CC[C@H]1C)C1O[C@]2(C=C[C@@H](O)[C@]3(CC[C@@](C)([C@H]4CC[C@](O)(CC)[C@H](C)O4)O3)O2)[C@H](C)C[C@@H]1C` (some centres not stated), the growth was -28.8% (active).
`CNc1nc2ncc(-c3c(C)noc3C)cc2n1Cc1ccccc1`: the growth is 8.97% (active).
Consider `COc1ccc(/C(=N\O)c2cc(C)c(OC)c(C)c2)cc1O`, for which the growth was -18.3% (active).
As to `O=C(Nc1cc(Cl)cc(Cl)c1)Oc1c(Cl)c(Cl)c(Cl)c(Cl)c1Cl`, the growth is 60.9% (inactive).
On to `C[C@]1(CO)C[C@@H](O)C[C@]2(C)[C@@H]1CC[C@@]13C[C@@H]4[C@@H](C[C@H]12)[C@]4(C)C3`, for which the growth is 103% (inactive).
Regarding `Cc1nc2ccccc2n1-c1ncnc2c1CC(C)c1ccccc1N2C` (configuration not stated), the growth is 83.8% (inactive).
As for `COc1ccc(C(=O)c2sc3nc4c(c(C(F)(F)F)c3c2N)CN(C(C)=O)CC4)cc1OC`, the growth was 98.7% (inactive).
The value for `O=C1/C(=C/c2ccc(OCc3ccccc3)cc2)Oc2cc(OCCN3CCCCC3)ccc21` was 80.9% (inactive).
With `Cc1cc(N2CCCC2)nc(NCc2cc(Nc3ccnc4cc(Cl)ccc34)ccc2F)n1`, the growth is -61.1% (active).
For `S=c1n(CNc2ccc(Cl)nn2)nc(-c2cc(Cl)cc(Cl)c2Cl)n1/N=C/c1ccc(Cl)cc1`, the growth was 3.47% (active).
